The values that follow come from PubChem BioAssay (NCATS).

SMILES strings stand for the structures. Several values for one entry are separate records, joined by “and”; a condition that tells them apart may be missing. Equal values may be shown once. Results filed as inconclusive are left out. A call without a number means that no potency is given here. Activity calls are given as the source filed them. Calls follow the shape of the dose curve; as a rule, active = well fitted curve in the direction sought with a large enough effect; inconclusive = small, poorly fitted or top-dose-only effect, or another doubt; inactive = no such curve, though single readings can be large; an effect the other way counts as inactive or inconclusive.
Potency is read from the fitted curve at half-maximal effect.

The first assay in a line: NS1 protein of Zika virus - qHTS assay to identify small molecule inhibitors in human HEK 293 cells (AID 1347053). Also: nearly all actives have a fitted effect of over 55% in size. As to conditions: HEK293 ZIKV MR766 infection, NS1 TR-FRET, 24 h; series mostly up to 46.1 µM. In short, it runs like this: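 TR-FRET signal from two anti-ZIKV NS1 antibodies quantified NS1 in HEK 293 cells 24 h after MR766 infection at MOI = 0.5; compounds were added 1 h before virus. Uninfected cells and infected cells defined the NS1 normalization range.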
In the case of `CCc1cc(Nc2nccc(-c3c(-c4ccc(OC)c(C(=O)Nc5c(F)cccc5F)c4)nc4ccccn34)n2)c(OC)cc1N1CCC(N2CCN(S(C)(=O)=O)CC2)CC1`, the Potency is 26.4 µM (active).

`COc1ccc2c3n(c(=NC(=O)c4cccnc4)nc2c1OC)CCN3`: the Potency result was “inactive”.

With `CCCS(=O)(=O)Nc1ccc(F)c(C(=O)c2c[nH]c3ncc(Cl)cc23)c1F`, the Potency result is “inactive”.

Consider `CN(C)c1ccc(Nc2nc(N)n(C(=O)c3c(F)cccc3F)n2)cc1`, for which the Potency entry was “inactive”.

With `O=c1[nH]c(-c2ccc(C(F)(F)F)cc2)nc2c1CSCC2`, the Potency result is “inactive”.

Consider `COc1ccc(-c2oc3cc(OC)ccc3c2C(=O)c2ccc(C#N)cc2)cc1`, for which the Potency entry is “inactive”.

For the compound `CCC(C)(C)C(=O)O[C@H]1C[C@@H](C)C=C2C=C[C@H](C)[C@H](CC[C@@H]3C[C@@H](O)CC(=O)O3)[C@H]21`, the Potency result was “inactive”.

Consider `CCn1c(-c2nonc2N)nc2cnc(Oc3cccc(NC(=O)c4ccc(OCCN5CCOCC5)cc4)c3)cc21`, for which the Potency is 14.8 µM (active).

For the compound `CCOc1cc(N2CCC(O)CC2)ccc1Nc1ncc2c(n1)N(C)c1ccccc1C(=O)N2C`, the Potency entry was “inactive”.

As for `CCOc1cc(C(=O)Nc2ccc(Cl)c(-c3nc4ccccc4[nH]3)c2)cc(OCC)c1OCC`, the Potency entry is “inactive”.

In the case of `CCn1c(-c2nonc2N)nc2c(C#CC(C)(C)O)ncc(OC[C@H]3CCCNC3)c21`, the Potency result was “inactive”.

In the case of `COc1ccc(COc2cc3oc(=O)c4cc(C(C)O)ccc4c3cc2OC)cc1` (stereo not given), the Potency result was “inactive”.

As to `COc1cccc2cc(-c3nc(C4CCC(C(=O)O)CC4)n4ncnc(N)c34)[nH]c12` (stereo not given), the Potency result is “inactive”.

For the compound `Cc1cc(Nc2nc(N[C@@H](C)c3ncc(F)cn3)ncc2Cl)n[nH]1`, the Potency result was “inactive”.

On to `Cc1n[nH]c(C)c1Cc1sc2c(c1C(=O)N1C[C@H](O)CO1)c(=O)n(C)c(=O)n2CC(C)C`, for which the Potency result was “inactive”.

As to `Cc1cc2c(F)c(Oc3ncnn4cc(OC[C@@H](C)O)c(C)c34)ccc2[nH]1`, the Potency was 0.935 µM (active).

Another assay is described as follows: qHTS of pediatric cancer cell lines to identify multiple opportunities for drug repurposing: Primary screen for TC32 cells (AID 1347089). Also: nearly all actives have a fitted effect of over 60% in size. As to conditions: TC32 Ewing sarcoma viability, CellTiter-Glo luminescence, 48 h; series mostly up to 45.8 µM. The gist of the method:
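TC32 cells, 500-1,000/well in growth medium, compound-treated 48 h at 37 °C; viability from CellTiter-Glo luminescence. Primary screen: MIPE 11-point (0.78 nM–46 µM final), NPC 8-point (0.59 nM–46 µM final); confirmatory at 11-point dilutions.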
A general note: qHTS replaces the single test concentration by a dilution series.
In the case of `S=C(NCc1ccc2c(c1)OCO2)N1CCN(c2ncnc3c2oc2ccccc23)CC1`, the Potency entry was “inactive”.

Consider `COCC(=O)NCC=Cc1ccc2ncnc(Nc3ccc(Oc4ccc(C)nc4)c(C)c3)c2c1`, for which the Potency entry was “inactive”.

Take `CC1(C)Cc2c(-c3ccccc3)c(-c3ccc(Cl)cc3)c(CC(=O)O)n2C1`: the Potency result was “inactive”.

With `Cc1c(CN2CCN(C(=O)C(C)C)CC2)sc2c(N3CCOCC3)nc(-c3cnc(N)nc3)nc12`, the Potency was 0.466 µM (active).

As to `O=C(Nc1cccnc1)N1CCC(Cc2cccc(Oc3ccc(C(F)(F)F)cn3)c2)CC1`, the Potency result is “inactive”.

Consider `CCc1cc(Nc2nccc(-c3c(-c4ccc(OC)c(C(=O)Nc5c(F)cccc5F)c4)nc4ccccn34)n2)c(OC)cc1N1CCC(N2CCN(S(C)(=O)=O)CC2)CC1`, for which the Potency entry was “inactive”.

Take `COc1ccc(-c2c(-c3ccc(O)cc3O)n[nH]c2C)cc1`: the Potency result is “inactive”.

Regarding `CCCS(=O)(=O)Nc1ccc(F)c(C(=O)c2c[nH]c3ncc(Cl)cc23)c1F`, the Potency result was “inactive”.

Regarding `CCCCCCCc1ccc(CCc2cccc(O)c2C(=O)O)cc1`, the Potency result was “inactive”.

For `O=c1[nH]c(-c2ccc(C(F)(F)F)cc2)nc2c1CSCC2`, the Potency entry is “inactive”.

As for `COc1ccc(-c2oc3cc(OC)ccc3c2C(=O)c2ccc(C#N)cc2)cc1`, the Potency result was “inactive”.

Consider `CCn1c(-c2nonc2N)nc2cnc(Oc3cccc(NC(=O)c4ccc(OCCN5CCOCC5)cc4)c3)cc21`, for which the Potency entry was “inactive”.

In the case of `CCOc1cc(N2CCC(O)CC2)ccc1Nc1ncc2c(n1)N(C)c1ccccc1C(=O)N2C`, the Potency was 23.4 µM (active).

Regarding `CCOc1cc(C(=O)Nc2ccc(Cl)c(-c3nc4ccccc4[nH]3)c2)cc(OCC)c1OCC`, the Potency result is “inactive”.

Take `Cc1cc(-c2ccc(CC(=O)Nc3ccc(-c4cccnc4)cc3)cc2)ccn1`: the Potency entry was “inactive”.

On to `CC(C)(N)C(=O)N[C@H](COCc1ccccc1)C(=O)N1CCC2(CC1)CN(S(C)(=O)=O)c1ccccc12`, for which the Potency entry was “inactive”.

For the compound `COc1ccc(COc2cc3oc(=O)c4cc(C(C)O)ccc4c3cc2OC)cc1` (stereo not given), the Potency entry was “inactive”.

In the case of `COc1ccc(-c2ccc3c(N4CCOC[C@H]4C)nc(N4CCOC[C@H]4C)nc3n2)cc1CO`, the Potency was 0.165 µM (active).

Turning to `Cc1cc2c(C(C)C)c(O)c(O)c(C=O)c2c(O)c1-c1c(C)cc2c(C(C)C)c(O)c(O)c(C=O)c2c1O`, the Potency entry was “inactive”.

`COc1ccc(C2=N[C@H](c3ccc(Cl)cc3)[C@H](c3ccc(Cl)cc3)N2C(=O)N2CCNC(=O)C2)c(OC(C)C)c1`: the Potency result is “inactive”.

With `O=C(C1CC1)N1CC[C@@H](Cn2c(-c3ccc(-c4ccc5occc5c4)cc3)nc3cnccc32)C1`, the Potency result was “inactive”.

Consider `Cc1ccccc1C(C(=O)NC1CCCC1)N(C(=O)Cn1cnc2ccccc21)c1cccc(F)c1` (stereo not given), for which the Potency result was “inactive”.

For `CN(C)c1ccc(C2Nc3ccc4ccccc4c3C3=C2C(=O)CC(C)(C)C3)cc1Br` (stereo not given), the Potency entry was “inactive”.

`Nc1cccc(S(=O)(=O)N2CCCN(S(=O)(=O)c3ccc4c(c3)OCCO4)CC2)c1`: the Potency result was “inactive”.

A short description of a further assay: qHTS of pediatric cancer cell lines to identify multiple opportunities for drug repurposing: Primary screen for DAOY cells (AID 1347090). Also: nearly all actives have a fitted effect of over 55% in size. As to conditions: DAOY medulloblastoma viability, CellTiter-Glo luminescence, 48 h; series mostly up to 46 µM. The gist of the method:
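Viability measured as metabolically active cells via CellTiter-Glo luminescence following 48 hours of compound exposure, 11-point dilutions in confirmatory testing. 500-1,000 cells/well plated 5 hours before dosing; controls were DMSO and 2.3 µM bortezomib.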
For `S=C(NCc1ccc2c(c1)OCO2)N1CCN(c2ncnc3c2oc2ccccc23)CC1`, the Potency was 2.15 µM (active).

With `Cc1c(CN2CCN(C(=O)C(C)C)CC2)sc2c(N3CCOCC3)nc(-c3cnc(N)nc3)nc12`, the Potency was 0.469 µM (active).

`O=C(Nc1cccnc1)N1CCC(Cc2cccc(Oc3ccc(C(F)(F)F)cn3)c2)CC1`: the Potency is 14.8 µM (active).

Regarding `COc1ccc2c3n(c(=NC(=O)c4cccnc4)nc2c1OC)CCN3`, the Potency is 1.87 µM (active).

Take `CCC(C)(C)C(=O)O[C@H]1C[C@@H](C)C=C2C=C[C@H](C)[C@H](CC[C@@H]3C[C@@H](O)CC(=O)O3)[C@H]21`: the Potency is 6.68 µM (active) and 5.9 µM (active).

Consider `CC(C)(N)C(=O)N[C@H](COCc1ccccc1)C(=O)N1CCC2(CC1)CN(S(C)(=O)=O)c1ccccc12`, for which the Potency result is “inactive”.

Take `COc1cc2nccc(Oc3ccc(NC(=O)NC4CC4)c(Cl)c3)c2cc1C(N)=O`: the Potency is 4.69 µM (active).

Take `Cc1cc2c(C(C)C)c(O)c(O)c(C=O)c2c(O)c1-c1c(C)cc2c(C(C)C)c(O)c(O)c(C=O)c2c1O`: the Potency is 21.1 µM (active) and 14.8 µM (active).

Take `COc1ccc(C2=N[C@H](c3ccc(Cl)cc3)[C@H](c3ccc(Cl)cc3)N2C(=O)N2CCNC(=O)C2)c(OC(C)C)c1`: the Potency was 23.5 µM (active).

In the case of `O=C(C1CC1)N1CC[C@@H](Cn2c(-c3ccc(-c4ccc5occc5c4)cc3)nc3cnccc32)C1`, the Potency entry is “inactive”.

Consider `Cc1ccccc1C(C(=O)NC1CCCC1)N(C(=O)Cn1cnc2ccccc21)c1cccc(F)c1` (stereo not given), for which the Potency result was “inactive”.

`Cc1cc(Nc2nc(N[C@@H](C)c3ncc(F)cn3)ncc2Cl)n[nH]1`: the Potency is 2.96 µM (active).

For `CN(C)c1ccc(C2Nc3ccc4ccccc4c3C3=C2C(=O)CC(C)(C)C3)cc1Br` (stereo not given), the Potency entry was “inactive”.

In the case of `Nc1cccc(S(=O)(=O)N2CCCN(S(=O)(=O)c3ccc4c(c3)OCCO4)CC2)c1`, the Potency result was “inactive”.

Regarding `Cc1n[nH]c(C)c1Cc1sc2c(c1C(=O)N1C[C@H](O)CO1)c(=O)n(C)c(=O)n2CC(C)C`, the Potency entry was “inactive”.
